Compounds without any hit were thinned out: in the full panel of roughly 79,000, 15% have a hit. Activity calls are given as the source filed them. Cut-off read from the data, not from the text of the source: active = growth inhibition above about 70%; inactive = the rest.

One test in a line: NCI Yeast Anticancer Drug Screen. Data for the rad18 strain (AID 177). To be noted: S. cerevisiae rad18 mutant growth inhibition; at 3.7 µM; stronger effect = higher value. The method in brief: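 Test articles were incubated with altered yeast defective in DNA damage repair. Results are given as inhibition of growth versus vehicle.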
With `C=CC(C)(O)CCC1C(=C)C(O)CC2C(C)(C)CCCC12C` (centres undefined), the growth inhibition was -19% (inactive).

Take `S=C(Nc1ccc(Cl)c(Cl)c1)SCc1ccc2c(c1)OCO2`: the growth inhibition is 34% (inactive).

As to `COc1cc(C2C3=C(COC3=O)Oc3cc4c(cc32)OCO4)ccc1O` (centres undefined), the growth inhibition was -6% (inactive).

For `S=C(Nc1ccc(Cl)cc1)SC1CCCCC1`, the growth inhibition was -7% (inactive).

On to `Nc1nc(-c2cccnc2)cc(-c2cc(-c3cccnc3)nc(N)n2)n1`, for which the growth inhibition was -4% (inactive).

Regarding `COC1=CC(=O)C2C(C1=O)C(c1ccc(Cl)cc1)[C@@H]2C` (some centres undefined), the growth inhibition was 29% (inactive).

Turning to `c1ccc(-c2nc3cccnc3s2)cc1`, the growth inhibition is 2% (inactive).

In the case of `O=[N+]([O-])c1cc(CCl)ccc1CCl`, the growth inhibition is 66% (inactive).

Turning to `COc1ccc(/C=C2\SC(=S)N(/C=C/c3nc4ccccc4[nH]c3=O)C2=O)cc1OC`, the growth inhibition was 20% (inactive).

For `CCCN(CCC)CC(O)c1cc(-c2ccc(Cl)cc2)nc2c(C)c(Cl)ccc12` (centres undefined), the growth inhibition is -5% (inactive).

Take `O=C(Nc1ccccc1)OCCc1ccc(Cl)c(Cl)c1`: the growth inhibition is 7% (inactive).

For the compound `C#CCCCc1ccccc1`, the growth inhibition was -49% (inactive).

In the case of `CC(=O)Cc1ccc[cH-]1.[Fe+2].c1cc[cH-]c1`, the growth inhibition was 17% (inactive).

On to `Cc1cc(I)ccc1N`, for which the growth inhibition is -4% (inactive).

Take `FC(F)(F)c1cc(NC(=S)N2c3ccccc3-n3cccc3C2c2cccnc2)cc(C(F)(F)F)c1` (centres undefined): the growth inhibition was -6% (inactive).

Take `CC(C)(CN1CCCCC1)C(=O)CC(SCCS(=O)(=O)O)c1ccc(Br)cc1` (centres undefined): the growth inhibition is 15% (inactive).

Regarding `C[Si](C)(C)CNC(=O)OCc1ccccc1`, the growth inhibition was -2% (inactive).

As to `CC(C(=O)N1C(=O)N(C(=O)[C@H](C)C(O)c2ccccc2)[C@H](c2ccccc2)[C@H]1c1ccccc1)[C@@H](O)c1ccccc1` (some centres undefined), the growth inhibition is 6% (inactive).

Take `Oc1cccc2c(Cl)ccnc12`: the growth inhibition was 98% (active).

Turning to `O=C1C=CC(=C(c2ccccc2)c2ccccc2)c2ccccc21`, the growth inhibition was 4% (inactive).

Take `S=C(S)NN1CCOCC1`: the growth inhibition is 67% (inactive).

The same test, now with this note: S. cerevisiae rad18 mutant growth inhibition; at 11.0 µM; stronger effect = higher value.
Take `C/C(=N\NC(=S)SCc1ccccc1)c1ccccn1`: the growth inhibition is 80% (active).

Consider `CC[C@@]1(O)C(=O)OCc2c1cc1n(c2=O)Cc2cc3c(N)cccc3nc2-1`, for which the growth inhibition is -13% (inactive).

Turning to `CN(C)c1ccc(Sc2ccc3nc(N)nc(N)c3c2)cc1`, the growth inhibition is -12% (inactive).

Consider `CC(=O)OCCOCNC(=S)N/N=C(\C)c1cnccn1`, for which the growth inhibition was 13% (inactive).

On to `COc1ccc(C2c3cc4c(cc3OC(C)(O)C2C)OCO4)c(OC)c1` (centres undefined), for which the growth inhibition was 1% (inactive).

As to `COc1cc(C2SCC(=O)N2c2ccc(-c3ccc(-n4c(-c5ccccc5)nc5ccccc5c4=O)cc3)cc2)cc(OC)c1OC` (centres undefined), the growth inhibition was 0% (inactive).

Consider `COc1ccc(Br)c(C(=O)Sc2nnnn2-c2cccc(Cl)c2)c1`, for which the growth inhibition is -8% (inactive).

As to `O=C(NNc1ccnc2cc(Cl)ccc12)/C(=C\c1ccccc1Cl)NC(=O)c1ccccc1`, the growth inhibition is 34% (inactive).

For the compound `CSC(=S)Nc1cccc(C)n1`, the growth inhibition was -22% (inactive).

With `O=C(/C=C\c1ccc(Cl)cc1Cl)c1cccs1`, the growth inhibition was 29% (inactive).

Consider `COc1ccc(-c2cn(-c3ccc(I)cc3)c3ncnc(N)c23)cc1`, for which the growth inhibition was -10% (inactive).

`CN(C)c1ccc(C(C#N)=C(C#N)C#N)cc1`: the growth inhibition was 5% (inactive).

For `COc1cc(/C=C2\CCc3ccccc3C2=O)cc(OC)c1OC`, the growth inhibition was 7% (inactive).

Regarding `CC(C)/C(Cl)=N\OC(=O)Nc1cccc(Cl)c1`, the growth inhibition was -10% (inactive).

As for `CC1(C)[C@@H]2CC[C@]1(C)[C@H](OC(=O)CSC#N)C2`, the growth inhibition was 28% (inactive).

With `NNC(=O)CCc1ccc2ccc3ccccc3c2c1`, the growth inhibition is -8% (inactive).

Turning to `COc1ccc(/C(C)=N/OC(=O)c2c(-c3ccccc3Cl)noc2C)cc1CN1CCOCC1`, the growth inhibition is -2% (inactive).

Take `C=CC(C)(O)CCC1C(=C)C(O)CC2C(C)(C)CCCC12C` (centres undefined): the growth inhibition is -15% (inactive).

In the case of `S=C(Nc1ccc(Cl)c(Cl)c1)SCc1ccc2c(c1)OCO2`, the growth inhibition was 99% (active).

For the compound `COc1cc(C2C3=C(COC3=O)Oc3cc4c(cc32)OCO4)ccc1O` (centres undefined), the growth inhibition was 3% (inactive).

Take `S=C(Nc1ccc(Cl)cc1)SC1CCCCC1`: the growth inhibition is 48% (inactive).

In the case of `Nc1nc(-c2cccnc2)cc(-c2cc(-c3cccnc3)nc(N)n2)n1`, the growth inhibition was -9% (inactive).

Turning to `COC1=CC(=O)C2C(C1=O)C(c1ccc(Cl)cc1)[C@@H]2C` (some centres undefined), the growth inhibition was 97% (active).

As for `c1ccc(-c2nc3cccnc3s2)cc1`, the growth inhibition is -1% (inactive).

With `O=[N+]([O-])c1cc(CCl)ccc1CCl`, the growth inhibition was 94% (active).

As for `COc1ccc(/C=C2\SC(=S)N(/C=C/c3nc4ccccc4[nH]c3=O)C2=O)cc1OC`, the growth inhibition was 39% (inactive).

For `CCCN(CCC)CC(O)c1cc(-c2ccc(Cl)cc2)nc2c(C)c(Cl)ccc12` (centres undefined), the growth inhibition is 98% (active).

As to `O=C(Nc1ccccc1)OCCc1ccc(Cl)c(Cl)c1`, the growth inhibition was 17% (inactive).

Regarding `C#CCCCc1ccccc1`, the growth inhibition is -58% (inactive).

As to `CC(=O)Cc1ccc[cH-]1.[Fe+2].c1cc[cH-]c1`, the growth inhibition is 29% (inactive).

As to `Cc1cc(I)ccc1N`, the growth inhibition is -15% (inactive).

For `FC(F)(F)c1cc(NC(=S)N2c3ccccc3-n3cccc3C2c2cccnc2)cc(C(F)(F)F)c1` (centres undefined), the growth inhibition is 0% (inactive).

As for `CC(C)(CN1CCCCC1)C(=O)CC(SCCS(=O)(=O)O)c1ccc(Br)cc1` (centres undefined), the growth inhibition was 29% (inactive).

Turning to `C[Si](C)(C)CNC(=O)OCc1ccccc1`, the growth inhibition was 8% (inactive).

For the compound `CC(C(=O)N1C(=O)N(C(=O)[C@H](C)C(O)c2ccccc2)[C@H](c2ccccc2)[C@H]1c1ccccc1)[C@@H](O)c1ccccc1` (some centres undefined), the growth inhibition was 25% (inactive).

Take `Oc1cccc2c(Cl)ccnc12`: the growth inhibition is 97% (active).

For the compound `O=C1C=CC(=C(c2ccccc2)c2ccccc2)c2ccccc21`, the growth inhibition is 1% (inactive).

For `S=C(S)NN1CCOCC1`, the growth inhibition was 67% (inactive).

Source of the values: PubChem BioAssay (NCI).
